Measured values: PubChem BioAssay AID1159580 (chemical genetic matrix, 2015)
Out of some 5,500 compounds screened, about 2,000 (36%) were called active. Inconclusive results (about 18%) are left out. No stated cut-off is given here; in the data, active means normalized growth mostly below about 0.91 (no sharp cut-off); inconclusive means no clear call, values can overlap the other calls; inactive means mostly above about 0.92. The list shows a part of the results.

Test: chemical genetic growth profiling, strain panel (AID 1159580);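 further: tested at 20 µM; growth read once vehicle control cultures reached saturation at 30 °C; 1 = growth at the plate median or of vehicle wells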
Details: growth OD
[1] = S. cerevisiae deletion strains, locus YBR021W, strain FUR4, stronger effect = lower value
[2] = S. cerevisiae deletion strains, locus YBR229C, strain ROT2, stronger effect = lower value
[3] = S. cerevisiae deletion strains, locus YCL029C, strain bik1, stronger effect = lower value
[4] = S. cerevisiae deletion strains, locus YDL035C, strain GPR1, stronger effect = lower value
[5] = S. cerevisiae deletion strains, locus YDL074C, strain BRE1, stronger effect = lower value
[6] = S. cerevisiae deletion strains, locus YDL101C, strain DUN1, stronger effect = lower value
[7] = S. cerevisiae deletion strains, locus YDL134C, strain PPH21, stronger effect = lower value
[8] = S. cerevisiae deletion strains, locus YDL185W, strain tfp1, stronger effect = lower value
[9] = S. cerevisiae deletion strains, locus YDL192W, strain arf1, stronger effect = lower value
[10] = S. cerevisiae deletion strains, locus YDR101C, strain arx1, stronger effect = lower value
[11] = S. cerevisiae deletion strains, locus YDR162C, strain NBP2, stronger effect = lower value
[12] = S. cerevisiae deletion strains, locus YDR318W, strain mcm21, stronger effect = lower value
[13] = S. cerevisiae deletion strains, locus YDR388W, stronger effect = lower value
[14] = S. cerevisiae deletion strains, locus YDR502C, strain sam2, stronger effect = lower value
[15] = S. cerevisiae deletion strains, locus YEL061C, strain CIN8, stronger effect = lower value
[16] = S. cerevisiae deletion strains, locus YER110C, stronger effect = lower value
[17] = S. cerevisiae deletion strains, locus YER155C, strain BEM2, stronger effect = lower value
[18] = S. cerevisiae deletion strains, locus YER167W, strain BCK2, stronger effect = lower value
[19] = S. cerevisiae deletion strains, locus YGL078C, strain dbp3, stronger effect = lower value
[20] = S. cerevisiae deletion strains, locus YGL086W, strain mad1, stronger effect = lower value
[21] = S. cerevisiae deletion strains, locus YGL248W, strain PDE1, stronger effect = lower value
[22] = S. cerevisiae deletion strains, locus YGR078C, strain PAC10, stronger effect = lower value
[23] = S. cerevisiae deletion strains, locus YGR135W, strain pre9, stronger effect = lower value
[24] = S. cerevisiae deletion strains, locus YGR252W, strain gcn5, stronger effect = lower value
[25] = S. cerevisiae deletion strains, locus YHR030C, strain SLT2, stronger effect = lower value
[26] = S. cerevisiae deletion strains, locus YHR079C, strain IRE1 (second series), stronger effect = lower value
[27] = S. cerevisiae deletion strains, locus YHR094C, strain hxt1, stronger effect = lower value
[28] = S. cerevisiae deletion strains, locus YHR129C, strain ARP1, stronger effect = lower value
[29] = S. cerevisiae deletion strains, locus YHR200W, strain rpn10, stronger effect = lower value
[30] = S. cerevisiae deletion strains, locus YIL066C, strain RNR3, stronger effect = lower value
[31] = S. cerevisiae deletion strains, locus YIL073C, strain SPO22, stronger effect = lower value
[32] = S. cerevisiae deletion strains, locus YIL125W, strain kgd1, stronger effect = lower value
[33] = S. cerevisiae deletion strains, locus YIR030C, strain dcg1, stronger effect = lower value
[34] = S. cerevisiae deletion strains, locus YJL095W, strain BCK1, stronger effect = lower value
[35] = S. cerevisiae deletion strains, locus YJL134W, strain LCB3, stronger effect = lower value
[36] = S. cerevisiae deletion strains, locus YJL168C, strain set2, stronger effect = lower value
[37] = S. cerevisiae deletion strains, locus YJL187C, strain SWE1 (second series), stronger effect = lower value
[38] = S. cerevisiae deletion strains, locus YJR043C, strain POL32, stronger effect = lower value
[39] = S. cerevisiae deletion strains, locus YJR075W, strain HOC1, stronger effect = lower value
[40] = S. cerevisiae deletion strains, locus YKL009W, strain mrt4, stronger effect = lower value
[41] = S. cerevisiae deletion strains, locus YKL068W, stronger effect = lower value
[42] = S. cerevisiae deletion strains, locus YKL085W, strain MDH1 (second series), stronger effect = lower value
[43] = S. cerevisiae deletion strains, locus YKL085W, strain MDH1, stronger effect = lower value
[44] = S. cerevisiae deletion strains, locus YKL190W, strain CNB1, stronger effect = lower value
[45] = S. cerevisiae deletion strains, locus YKR001C, strain vps1, stronger effect = lower value
[46] = S. cerevisiae deletion strains, locus YLR039C, strain RIC1, stronger effect = lower value
[47] = S. cerevisiae deletion strains, locus YLR058C, strain SHM2, stronger effect = lower value
[48] = S. cerevisiae deletion strains, locus YLR102C, strain apc9, stronger effect = lower value
[49] = S. cerevisiae deletion strains, locus YLR262C, strain YPT6, stronger effect = lower value
[50] = S. cerevisiae deletion strains, locus YLR268W, strain sec22, stronger effect = lower value
[51] = S. cerevisiae deletion strains, locus YLR330W, strain CHS5, stronger effect = lower value
[52] = S. cerevisiae deletion strains, locus YLR342W, strain FKS1 (second series), stronger effect = lower value
[53] = S. cerevisiae deletion strains, locus YLR371W, strain rom2, stronger effect = lower value
[54] = S. cerevisiae deletion strains, locus YLR418C, strain cdc73, stronger effect = lower value
[55] = S. cerevisiae deletion strains, locus YML016C, strain PPZ1, stronger effect = lower value
[56] = S. cerevisiae deletion strains, locus YML032C, strain rad52, stronger effect = lower value
[57] = S. cerevisiae deletion strains, locus YML124C, strain tub3, stronger effect = lower value
[58] = S. cerevisiae deletion strains, locus YMR078C, strain ctf18, stronger effect = lower value
[59] = S. cerevisiae deletion strains, locus YMR223W, strain ubp8, stronger effect = lower value
[60] = S. cerevisiae deletion strains, locus YMR263W, strain SAP30, stronger effect = lower value
[61] = S. cerevisiae deletion strains, locus YMR307W, strain GAS1, stronger effect = lower value
[62] = S. cerevisiae deletion strains, locus YNL067W, strain RPL9B, stronger effect = lower value
[63] = S. cerevisiae deletion strains, locus YNL128W, strain TEP1, stronger effect = lower value
[64] = S. cerevisiae deletion strains, locus YNL153C, strain GIM3, stronger effect = lower value
[65] = S. cerevisiae deletion strains, locus YNL233W, strain BNI4, stronger effect = lower value
[66] = S. cerevisiae deletion strains, locus YNL250W, strain rad50, stronger effect = lower value
[67] = S. cerevisiae deletion strains, locus YNL271C, strain bni1, stronger effect = lower value
[68] = S. cerevisiae deletion strains, locus YNL298W, strain CLA4, stronger effect = lower value
[69] = S. cerevisiae deletion strains, locus YNL307C, strain MCK1, stronger effect = lower value
[70] = S. cerevisiae deletion strains, locus YNR052C, strain pop2, stronger effect = lower value
[71] = S. cerevisiae deletion strains, locus YOL006C, strain TOP1, stronger effect = lower value
[72] = S. cerevisiae deletion strains, locus YOL012C, strain htz1
[73] = S. cerevisiae deletion strains, locus YOL147C, strain pex11, stronger effect = lower value
[74] = S. cerevisiae deletion strains, locus YOR061W, strain CKA2, stronger effect = lower value
[75] = S. cerevisiae deletion strains, locus YOR069W, strain VPS5, stronger effect = lower value
[76] = S. cerevisiae deletion strains, locus YOR136W, strain idh2, stronger effect = lower value
[77] = S. cerevisiae deletion strains, locus YOR144C, strain elg1, stronger effect = lower value
[78] = S. cerevisiae deletion strains, locus YOR184W, strain ser1, stronger effect = lower value
[79] = S. cerevisiae deletion strains, locus YOR316C, strain cot1, stronger effect = lower value
[80] = S. cerevisiae deletion strains, locus YPL055C, strain LGE1, stronger effect = lower value
[81] = S. cerevisiae deletion strains, locus YPL241C, strain CIN2, stronger effect = lower value
[82] = S. cerevisiae deletion strains, locus YPR119W, strain clb2, stronger effect = lower value
[83] = S. cerevisiae deletion strains, locus YPR141C, strain kar3, stronger effect = lower value
[84] = S. cerevisiae deletion strains, locus YPR163C, strain tif3, stronger effect = lower value
[85] = S. cerevisiae deletion strains, locus YPR167C, strain met16, stronger effect = lower value
[86] = S. cerevisiae deletion strains, strain wtn01, stronger effect = lower value

Measured: normalized growth

COc1ccc(-c2coc3cc(OC)cc(O)c3c2=O)cc1
inactive: S. cerevisiae deletion strains, locus YAL013W, strain DEP1, stronger effect = lower value 0.962 | [1] 0.862 | [2] 0.98 | [3] 0.966 | [4] 0.959 | [5] 0.91 | [6] 0.98 | [7] 0.982 | [8] 0.968 | [9] 0.96 | [10] 0.96 | S. cerevisiae deletion strains, locus YDR150W, strain NUM1, stronger effect = lower value 0.991 | [11] 0.983 | [12] 0.922 | [13] 0.957 | [14] 0.967 | [15] 0.982 | [16] 0.958 | [17] 0.967 | [18] 0.933 | [19] 0.978 | [20] 0.955 | [21] 0.976 | [22] 0.952 | [23] 0.94 | S. cerevisiae deletion strains, locus YGR229C, strain SMI1, stronger effect = lower value 0.924 | [24] 0.768 | [25] 0.972 | [26] 0.935 | [27] 0.976 | [28] 0.967 | [29] 0.957 | [30] 0.975 | [31] 0.905 | [32] 0.969 | [33] 0.97 | [34] 0.907 | [35] 0.986 | [36] 0.975 | [37] 0.972 | [38] 0.911 | [39] 0.951 | [40] 0.919 | [41] 0.989 | [42] 0.982 | [43] 0.982 | [44] 0.979 | [46] 0.971 | [47] 0.974 | [48] 0.969 | [49] 0.959 | [50] 0.957 | [51] 0.977 | [52] 0.859 | [53] 0.969 | [54] 0.889 | [55] 0.975 | [56] 0.94 | [57] 0.974 | [58] 0.96 | [59] 0.94 | [60] 0.967 | [61] 0.81 | [62] 0.977 | [63] 0.994 | [64] 0.995 | [65] 0.923 | [66] 0.968 | [67] 0.973 | [68] 0.928 | S. cerevisiae deletion strains, locus YNL322C, strain KRE1, stronger effect = lower value 0.985 | [70] 0.968 | [71] 0.863 | [72] 1.51 | [73] 0.969 | [74] 0.996 | [75] 0.984 | [76] 0.971 | [77] 0.975 | [79] 0.96 | [80] 0.92 | [81] 0.987 | [82] 0.972 | [83] 0.99 | [84] 0.973 | [85] 0.97 | [86] 0.944 | S. cerevisiae strains, strain wild type, stronger effect = lower value 0.963
active: [45] 0.898 | [69] 0.805 | [78] 0.872

COc1cc(O)c2c(=O)c(-c3ccc(O)cc3)coc2c1
active: [1] 0.832 | [7] 0.859 | [9] 0.84 | [10] 0.873 | [12] 0.886 | [14] 0.842 | [17] 0.891 | [18] 0.853 | [20] 0.881 | [21] 0.874 | [22] 0.835 | [23] 0.817 | [24] 0.612 | [25] 0.916 | [28] 0.899 | [29] 0.894 | [30] 0.845 | [34] 0.73 | [38] 0.771 | [39] 0.859 | [45] 0.73 | [46] 0.58 | [49] 0.552 | [50] 0.866 | [51] 0.872 | [52] 0.701 | [53] 0.823 | [54] 0.61 | [56] 0.865 | [59] 0.862 | [60] 0.884 | [65] 0.809 | [68] 0.894 | [69] 0.816 | [71] 0.489 | [73] 0.877 | [77] 0.918 | [78] 0.756 | [86] 0.841
inactive: [2] 0.973 | [3] 0.952 | [4] 0.89 | [5] 0.782 | [6] 0.942 | [8] 0.972 | [11] 0.853 | [13] 0.943 | [15] 0.93 | [16] 0.944 | [19] 0.935 | [26] 0.947 | [27] 0.959 | [31] 0.818 | [32] 0.964 | [33] 0.938 | [35] 0.984 | [36] 0.947 | [37] 0.894 | [40] 0.88 | [41] 0.969 | [42] 0.948 | [43] 0.948 | [44] 0.961 | [47] 0.913 | [48] 0.946 | [55] 0.947 | [57] 0.942 | [58] 0.954 | [61] 0.642 | [62] 0.891 | [63] 0.96 | [64] 0.941 | [66] 0.957 | [67] 0.94 | [70] 0.919 | [72] 1.29 | [74] 0.936 | [75] 0.94 | [76] 0.946 | [79] 0.945 | [80] 0.791 | [81] 0.97 | [82] 0.962 | [83] 0.967 | [84] 0.93 | [85] 0.942
